# AmpC inh detg – AmpC beta-lactamase inhibition with detergent present; P00811; AmpC hydrolysis of nitrocefin, absorbance 480 nm, 0.01% Triton; Potency, µM (titrated, usually from 114 µM), inactives show at the top dose activity change, negative = inhibition, most hits filed as inhibitors; 0.041% of 370,000 active;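 note: potency is the fitted concentration of half-maximal effect; 0% = no-compound wells and -100% = no-enzyme wells; nearly all actives have a fitted effect of over 25% in size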
# Target sequence (P00811 whole entry, looked up): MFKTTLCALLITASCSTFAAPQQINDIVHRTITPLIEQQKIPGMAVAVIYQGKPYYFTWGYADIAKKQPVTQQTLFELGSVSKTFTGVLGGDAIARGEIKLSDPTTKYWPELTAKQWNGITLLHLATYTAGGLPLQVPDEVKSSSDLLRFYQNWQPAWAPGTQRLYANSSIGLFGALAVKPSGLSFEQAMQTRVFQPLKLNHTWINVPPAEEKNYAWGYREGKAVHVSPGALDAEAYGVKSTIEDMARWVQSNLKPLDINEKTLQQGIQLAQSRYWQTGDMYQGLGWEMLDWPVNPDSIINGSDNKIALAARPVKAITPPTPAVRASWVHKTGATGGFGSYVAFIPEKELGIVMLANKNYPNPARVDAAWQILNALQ
#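 20 mM phosphate pH 7.0 + 0.01% (detergent screen) or 0.0001% Triton X-100; 5.3 nM AmpC reagent; cpd preinc 15 min RT; nitrocefin (800 uM stock) to start; A480 q20 s × 4 min; Activity was normalised to no-enzyme and no-compound control wells.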
# SARS PLpro yeast – blocks SARS-CoV papain-like protease in a yeast assay; S. cerevisiae expressing SARS-CoV PLpro, growth rescue; Potency, µM (titrated, usually from 32.9 µM), for inactives: at the highest dose activity, positive = growth rescue, actives largely listed as activators; 0.19% of 330,000 active; AID 485353; calls by dose curve; note: potency is the fitted concentration of half-maximal effect; 0% is about no effect; nearly all actives have a fitted effect of over 55% in size
# AmpC no deterg – AmpC beta-lactamase inhibition without detergent; 0.52% of 330,000 active; P00811; Potency, µM (series often up to 57.1 µM), for the others: at the top dose activity change, negative = inhibition, usual class: inhibitors; AID 485341; AmpC nitrocefin hydrolysis, absorbance 480 nm, 0.0001% Triton;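 note: potency is the fitted concentration of half-maximal effect; plate controls were no compound for no effect and no enzyme for full effect; nearly all actives have a fitted effect of over 20% in size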
#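 20 mM phosphate pH 7.0 + 0.01% (detergent screen) or 0.0001% Triton X-100; 5.3 nM AmpC reagent; cpd preinc 15 min RT; nitrocefin (800 uM stock) to start; A480 q20 s × 4 min; Activity was normalised to no-enzyme and no-compound control wells.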
# AMA1 RON2 block – disrupts binding of P. falciparum AMA1 to RON2. AlphaScreen AMA1-biotinylated RON2 peptide binding. Potency, µM (series often up to 58.2 µM), inactives show top-dose activity change, negative = inhibition, most hits filed as inhibitors. 0.2% of 360,000 active. AID 720542;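 note: potency is the fitted concentration of half-maximal effect; 0% = vehicle wells and -100% = peptide control; nearly all actives have a fitted effect of over 45% in size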
#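 AMA1 (3D7) with his tag at 25 nM final met compounds first, then biotinylated RON2 peptide at 25 nM; detection used donor plus acceptor beads, 10 µg/mL apiece, read by AlphaScreen after 30 min at room temperature.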
# Shiga toxin inh – inhibitors of Shiga toxin in Vero cells | Vero cells, Shiga toxin protein synthesis inhibition reporter | 9.2% of 290,000 active | inhibition, % at 38.7 µM; in the data active = inhibition mostly above about 28%, no sharp cut-off; inactive = mostly below about 43%; note: 0% is about no effect
# CHX counter – affects cycloheximide protein synthesis inhibition readout, counter-screen; cell reporter, cycloheximide protein synthesis inhibition counterscreen; max response, %; 12% of 300,000 active; AID 2314; in the data active = max response mostly above about 13%, no sharp cut-off; inactive = mostly below about 14%; note: read at 38.3 µM for the half of the compounds with a filed dose; 0% is about no effect
# Active calls of the source: *; u = inconclusive; x = no result shown; [ ] = another dose, or the depositor's remark. The sample as a whole holds a higher share of hits than the screen did. Unless noted, calls come from the whole dose curve; as a rule, active = well fitted curve in the direction sought with a large enough effect; inconclusive = small, poorly fitted or top-dose-only effect, or another doubt; inactive = no such curve, though single readings can be large; an effect the other way counts as inactive or inconclusive.
SMILES,AmpC inh detg,SARS PLpro yeast,AmpC no deterg,AMA1 RON2 block,Shiga toxin inh,CHX counter
COc1ccc(S(=O)(=O)N2CCC(Oc3ccc(-n4cnnn4)cc3)CC2)cc1,22%,x,x,x,x,x
Cc1cnc(C(=O)Nc2ccc(C(C)C)cc2)cn1,-11%,-3%,3%,4%,134*,46*
Cc1ccc(C2=NN3C(C2)c2ccccc2OC32C(=O)Nc3ccccc32)cc1 (centres undefined),1%,-22%,-52%,31%,78*,42*
S=C(Nc1ccccc1)Nc1ccccc1-n1cccc1,-2%,0%,-39%,81%,28,22*
O=C(Cn1nnc(-c2ccc(Cl)cc2)n1)NC1CC2CCC1C2 (centres undefined),-18%,6%,-15%,5%,-2,-6
CCOC(=O)C1=C(C)N(C[C@@H]2CC[C@@H](Cc3ccc(-c4ccccc4)cc3)O2)C(=O)NC1c1ccc(SCc2ccco2)c([N+](=O)[O-])c1 (some centres undefined),x,18%,7.9µM*,-18%,x,x
COc1ccc(C2=NOC(C(=O)N3CCOCC3)C2)cc1OC (centres undefined),-11%,7%,-19%,25%,50*,18*
O=C(Nc1cccc(O)c1)c1cnn2cccnc12,0%,8%,-6%,-2%,101*,40*
CCC(=O)N1c2ccccc2CC1C(=O)NCCc1ccc(C)cc1 (centres undefined),14%,x,x,x,x,x
Cc1cc(C(=O)Nc2nc3ccc(S(C)(=O)=O)cc3s2)c(C)o1,-4%,-4%,-28%,8%,30*,16*
Cc1cccc(C)c1NC(=O)CN(C)C(=O)Cc1cccc(C(F)(F)F)c1,-6%,0%,-4%,6%,31*,21
CN(CCC1CCCCO1)C(=O)CCc1nnc(CCc2ccccc2)o1 (centres undefined),-6%,2%,18%,3%,47*,32*
CCC(C)NC(=O)CN(c1ccc(OC)cc1)S(=O)(=O)c1ccccc1 (centres undefined),-6%,-1%,-14%,1%,-3,3
COc1cc(NC(=O)C2=C(N3CCOCC3)/C(=C/c3ccc(Cl)cc3)CC2)cc(OC)c1OC,-14%,-8%,-16%,-10%,-4,0
CCN(CC)c1ccc(NC(=O)COc2ccccc2C)cc1S(=O)(=O)Nc1ccccc1OC,u,7%,-24%,16%[2.32 µM],-14,-1
CCOc1ccc(C(=O)NCC(=O)OCCN2C(=O)c3ccccc3C2=O)cc1OCC,-7%,0%,-6%,-6%,x,x
Cc1ccc(NC(=S)Nc2ccc(C(C)C)cc2)cc1S(=O)(=O)N1CCCCCC1,-4%,u,u,43%,82*,28*
CCc1ccc(C(O)c2ncc(-c3cccc(F)c3)[nH]2)cc1 (centres undefined),x,x,x,-10%,x,x
COCCNC(=O)CSc1c2c(nc3cc(Cl)ccc13)CCCC2,-5%,x,x,x,x,x
COc1ccc2occ(C(C)=O)c2c1,u,14%,-4%,2%,-1,-1
CC1CCc2c(sc(/N=C/c3cccnc3)c2C(N)=O)C1 (centres undefined),3%,-1%,-15%,-8%,54,16*
COC(=O)C1=C(O)/C(=C\c2sccc2C)N=C1C,5%,-3%,-6%,-11%,17,27*
COc1ccc(NCC(=O)N/N=C/c2ccc3c(c2)OCCO3)cc1,-12%,2%,-19%,-4%,44,22*
COc1cccc(OCc2nc3ccccc3[nH]2)c1,-13%,-5%,-19%,9%,93*,36*
Cc1ccc(-c2nc3ccccc3[nH]2)cc1NC(=S)NC(=O)c1ccccc1Br,2%,-28%,-33%,79%,4,13
COc1ccc(-c2cn(Cc3ccc4ccccc4c3)nn2)cc1,u,6%,-15%,-5%,-6,1
CC1CC(=O)N(CC(=O)Nc2ccc(F)cc2F)c2ccccc2S1 (centres undefined),-1%,x,x,x,x,x
Cc1cccc(NC(=O)c2cccc(C(=O)Nc3cccc(C)n3)c2)n1,u,-4%,-19%,-5%,7,-2
CCC(C)NC(=O)N1c2ccccc2Sc2ccccc21 (centres undefined),1%,-2%,-23%,-17%,-2,2
CC1CCCCC1NC(=O)C1CCC(CNS(=O)(=O)c2ccc(F)cc2)CC1 (centres undefined),-2%,-1%,-6%,-8%,-1,-4

# Source: PubChem BioAssay
